Assay results reported in PubChem BioAssay (NCATS).
Activity calls are given as the source filed them. Calls follow the shape of the dose curve; as a rule, active = well fitted curve in the direction sought with a large enough effect; inconclusive = small, poorly fitted or top-dose-only effect, or another doubt; inactive = no such curve, though single readings can be large or run the other way.

What follows are molecules tested against Galactokinase (Homo sapiens) (UniProt P51570) (assay: qHTS Validation Assay for Inhibitors of Human Galactokinase (GALK) (AID 493189; also: 0% is about no effect)). Conditions: purified human GALK enzyme activity, qHTS 7-point titration; series mostly up to 57.5 µM; activity change, negative = inhibition: at the top concentration.
Sequence of Galactokinase (Homo sapiens) (P51570 whole entry, looked up): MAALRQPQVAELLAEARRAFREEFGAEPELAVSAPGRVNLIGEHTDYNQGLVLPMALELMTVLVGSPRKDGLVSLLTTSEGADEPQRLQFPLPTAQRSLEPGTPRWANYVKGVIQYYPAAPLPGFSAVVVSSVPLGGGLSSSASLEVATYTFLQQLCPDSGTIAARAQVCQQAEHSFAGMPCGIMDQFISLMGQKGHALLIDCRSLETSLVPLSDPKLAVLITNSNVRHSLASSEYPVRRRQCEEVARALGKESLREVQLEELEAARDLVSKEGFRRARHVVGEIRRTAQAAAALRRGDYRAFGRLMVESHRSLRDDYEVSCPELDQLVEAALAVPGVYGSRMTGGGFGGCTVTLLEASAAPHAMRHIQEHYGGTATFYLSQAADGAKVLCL
Text: NIH Molecular Libraries Probe Production Centers Network [MLPCN]
NIH Chemical Genomics Center [NCGC]
Assay Submitter (PI): Kent Lai (University of Utah School of Medicine, 50 N Mario Capecchi Drive, Salt Lake City, UT 84132)
Inherited deficiency of galactose-1-phosphate uridyltransferase (GALT) can result in a potentially lethal disorder called Classic Galactosemia (OMIM 230400). Several lines of evidence indicate that an elevated level of galactose-1-phosphate (gal-1-p), the product of galactokinase (GALK), is a major, if not sole, pathogenic mechanism in patients with classic galactosemia. Therefore, finding inhibitors of GALK is a potential novel therapy for this inherent metabolic disease and is the long term goal of this project.
GALK (provided by the assay submitter) was assayed using ATP and D-(+)-Galactose (Sigma-Aldrich cat# G0750) as substrates. Promega Kinase-Glo Plus (cat# V3774) technology was used to detect the residual ATP following kinetic reaction. Briefly, the Kinase-Glo Plus contains Ultra-Glo [2] luciferase and D-luciferin which generates a bioluminescence signal from the remaining ATP.
NCGC Assay Protocol Summary:
Three uL/well of ATP-buffer solution (35 uM ATP, 20mM HEPES pH8.0, 5 mM MgCl2, 60 mM NaCl, 1 mM DTT, 0.01% BSA final concentration) was dispensed into 1536-well, assay plates (Greiner, solid white medium-binding plates) with Aurora Discovery BioRAPTR Flying Reagent Dispenser (FRD; Beckton-Dickenson). Compound solution (23 nL) was transferred to the assay plate using the Kalypsys 1536-pin tool. One uL/well GALK-galactose solution (5 nM GALK, 100 uM galactose, 20 mM HEPES pH8.0, 5 mM MgCl2, 60 mM NaCl, 1 mM DTT, 0.01% BSA final concentration) was then added using the FRD yielding a total kinase reaction volume of 4 uL/ well. After 1 hour of room temperature incubation, 4 uL Kinase-Glo Plus reagent was added for a final assay volume of 8 uL/ well. Luminescence was detected with the ViewLux plate reader (Perkin Elmer, Waltham, MA) after 10 min incubation using a 1 sec exposure time and 2x binning.
For `C=C/C(C)=C/[C@@]1(C)SC(=O)C(C)=C1O`, the “activity change, negative = inhibition” value was -2.11% (inactive). For `COc1ccc(NC(=O)/C=C/c2ccc(Cl)cc2)cc1`, the “activity change, negative = inhibition” value was 3.65% (inactive). In the case of `COc1ccc(/C=C/C(=O)Nc2ccccc2C(=O)O)cc1OC`, the “activity change, negative = inhibition” value was -0.374% (inactive). For `CC(C)(C)NCC(O)COc1nsnc1N1CCOCC1` (stereo not given), the “activity change, negative = inhibition” value was -0.564% (inactive). In the case of `Oc1ccccc1O`, the “activity change, negative = inhibition” value was -2.4% (inactive). For `O=C(O)[C@@H]1C[C@H](C(=O)O)N1`, the “activity change, negative = inhibition” value was 2.22% (inactive). In the case of `O=S(=O)(c1cccc2c(I)cccc12)N1CCCNCC1`, the “activity change, negative = inhibition” value was 13.7% (inactive). `CC(=O)N[C@H](C(=O)O)C(C)(C)SN=O` was tested, and the “activity change, negative = inhibition” value was -0.961% (inactive). `CN=c1nc(-c2ccccc2)n(-c2ccccc2)s1` was tested, and the “activity change, negative = inhibition” value was 2.56% (inactive). `CC12C(=O)OC(=O)C1(C)C1CCC2O1` (stereo not given) was tested, and the “activity change, negative = inhibition” value was 3.46% (inactive). For `CN(C)c1ccc(/C=C2\C(=O)Nc3ccccc32)cc1`, the “activity change, negative = inhibition” value was -0.43% (inactive). With `NCCSSCCN` the “activity change, negative = inhibition” value was -4.36% (inactive). `N#C/C(=C\c1ccc(O)c(O)c1)C(=O)NCc1ccccc1` was tested, and the “activity change, negative = inhibition” value was 0.767% (inactive). For `CN1CCc2cc(O)c(O)cc2C(c2ccccc2)C1` (stereo not given), the “activity change, negative = inhibition” value was -2.72% (inactive). `CN[C@H](CC(C)C)C(=O)N[C@H]1C(=O)N[C@@H](CC(N)=O)C(=O)N[C@H]2C(=O)N[C@H]3C(=O)N[C@H](C(=O)N[C@H](C(=O)O)c4cc(O)cc(O)c4-c4cc3ccc4O)[C@H](O)c3ccc(c(Cl)c3)Oc3cc2cc(c3O[C@@H]2O[C@H](CO)[C@@H](O)[C@H](O)[C@H]2O[C@H]2C[C@](C)(N)[C@H](O)[C@H](C)O2)Oc2ccc(cc2Cl)[C@H]1O` was tested, and the “activity change, negative = inhibition” value was 3.82% (inactive). For `O=C(O)CC1CCCc2ccccc2C1O` (stereo not given), the “activity change, negative = inhibition” value was 3.68% (inactive). `C[C@@H](CN1CCC(Cc2ccccc2)CC1)[C@@H](O)c1ccc(O)cc1` was tested, and the “activity change, negative = inhibition” value was 3.47% (inactive). `CC1(C)CCC=[N+]1[O-]` was tested, and the “activity change, negative = inhibition” value was -0.168% (inactive). In the case of `N#C/C(=C\c1c[nH]c2ccccc12)C(=O)c1ccc(O)c(O)c1`, the “activity change, negative = inhibition” value was -25.1% (inactive). In the case of `c1ccc(-c2ccccn2)nc1`, the “activity change, negative = inhibition” value was 2.72% (inactive). In the case of `O=C(O)c1cc([N+](=O)[O-])ccc1NCCCc1ccccc1`, the “activity change, negative = inhibition” value was -0.475% (inactive). For `Brc1c(Br)c(Br)c2n[nH]nc2c1Br`, the “activity change, negative = inhibition” value was -0.24% (inactive). In the case of `O=C(O)c1cc(=O)c2ccccc2[nH]1`, the “activity change, negative = inhibition” value was 4.14% (inactive). In the case of `Cc1ccc(C(=O)O[C@H](C(=O)O)[C@@H](OC(=O)c2ccc(C)cc2)C(=O)O)cc1` (tested in a mixture with another compound), the “activity change, negative = inhibition” value was -3.22% (inactive). In the case of `C#CCN1C(C)=C(C(=O)OC)C(c2cccc([N+](=O)[O-])c2)C(C(=O)OCC)=C1C` (stereo not given), the “activity change, negative = inhibition” value was 1.95% (inactive). With `C=CC(N)CCC(=O)O` (stereo not given) the “activity change, negative = inhibition” value was -4.79% (inactive). `CCCN(CC1CC1)c1nc(C)nc(Nc2c(Cl)cc(Cl)cc2Cl)c1Cl` was tested, and the “activity change, negative = inhibition” value was -0.944% (inactive). With `CC(C)(C=O)Cc1cc(C(C)(C)C)c(O)c(C(C)(C)C)c1` the “activity change, negative = inhibition” value was -3% (inactive). For `NC[C@@H]1O[C@H](C23CC4CC(CC(C4)C2)C3)Cc2c1ccc(O)c2O`, the “activity change, negative = inhibition” value was -2.08% (inactive). In the case of `CCCCCCCCCCCCCCCCCCNC(=O)OCC(COP(=O)([O-])OCC[n+]1ccsc1)OC` (stereo not given), the “activity change, negative = inhibition” value was 0.236% (inactive). In the case of `c1cnc2c(c1)ccc1cccnc12`, the “activity change, negative = inhibition” value was -4.24% (inactive). In the case of `CN(C)c1nc(N)c(C(=O)N=C(N)N)nc1Cl`, the “activity change, negative = inhibition” value was 4.48% (inactive). With `CN(C)CCC(c1ccc(Cl)cc1)c1ccccn1` (stereo not given) the “activity change, negative = inhibition” value was -3.7% (inactive). For `Cn1cc(C2=C(c3ccc(Cl)cc3Cl)C(=O)NC2=O)c2ccccc21`, the “activity change, negative = inhibition” value was 3.11% (inactive). For `CN1CCc2cc(NC(=O)Nc3cccnc3)ccc21`, the “activity change, negative = inhibition” value was 1.69% (inactive). In the case of `Cc1ccccc1CNc1ncnc2c1ncn2C1OC(CO)C(O)C1O` (stereo not given), the “activity change, negative = inhibition” value was 3.8% (inactive). For `Cc1cc(NC(=O)Nc2ccc3c(ccn3C)c2)sn1`, the “activity change, negative = inhibition” value was -3.61% (inactive). For `CO/N=C(\C(=O)N[C@@H]1C(=O)N2C(C(=O)O)=C(COC(C)=O)CS[C@H]12)c1csc(N)n1` (stereo in doubt), the “activity change, negative = inhibition” value was -2.3% (inactive). `O=C(O)CNC(=O)C(CS)Cc1ccccc1` (stereo not given) was tested, and the “activity change, negative = inhibition” value was -1.22% (inactive). `NCCCCC(=O)O` was tested, and the “activity change, negative = inhibition” value was -2.67% (inactive).
